# Results filed as inconclusive are left out. A number with no mark means an inactive call. Calls follow the shape of the dose curve; as a rule, active = well fitted inhibition curve with a large enough effect in the signal ratio in the repeat runs (not every such curve was filed as active); inconclusive = weak or mixed curves, or effect the other way; inactive = flat fitted curve, though single readings scatter; the % refers to the signal ratio.
# Test: cAMP Responsive Elements (CRE) small molecule antagonists, cell-based qHTS assay (AID 1963591)
# Settings: CRE-bla HEK293T, beta-lactamase FRET ratio; series mostly up to 92.4 µM; activity change, negative = inhibition: at the top concentration
# Text: U.S. Tox21 Program National Center for Advancing Translational Sciences [NCATS] Division of Preclinical Innovation [DPI] U.S. Environmental Protection Agency [EPA] National Institutes of Environmental Health Sciences [NIEHS] National Toxicology Program [NTP] U.S. Food and Drug Administration [FDA] Tox21 Assay Overview: CREB (cyclic-AMP Responsive Element Binding Protein) is a cellular transcription factor. It binds to certain DNA sequences called cAMP Responsive Elements (CRE) and regulates the transcription of the genes. […] This cell line can be used to find agonists/antagonists of the cyclic AMP signaling pathway. The activation of the report gene under culture conditions can be detected by fluorescence intensity. This cell line has been used to screen the Tox21 10K compound library to […].
# Tox21 Assay Protocol Summary: CRE-bla Hek 293T cells were suspended in assay medium (DMEM containing 10% dialyzed FBS, 0.1 mM NEAA, 1 mM sodium pyruvate and 25 mM HEPES) and dispensed at 2,000 cells/4 uL /well into 1536-well black wall/clear bottom plates using a Multidrop Combi (ThermoFisher Scientific, Waltham, MA) dispenser. After the assay plates were incubated at 37 C/5% CO2 for 18 hrs, 23 nL of compounds dissolved in DMSO, positive controls or DMSO only was transferred to the assay plate by a pintool workstation (Kalypsys, San Diego, CA), followed by addition of 1 […] uL of 1.25uM NKH477 (0.25 uM as final concentration) in assay medium using a Flying Reagent Dispenser (Aurora Discovery, San Diego, CA). The plates were incubated at 37 C and 5% CO2 for 3 hrs. Then 1 uL of LiveBLAzer B/G FRET substrate (Invitrogen, Carlsbad, CA) was added to each well using Bioraptr Flying Reagent Dispenser (FRD, Aurora Discovery, San Diego, CA). The plates were incubated at room temperature for 2 h.
# % is scaled to controls: 0 for no effect and ±100 for the full control effect.
row,SMILES,"activity change, negative = inhibition"
1,CC(COc1ccccc1)NN (stereo not given),9.44% [at 42.4 µM]
2,C=C(C)[C@@H]1CC=C(C)C(=O)C1,-11.3%
3,O=CO,-5.34% [at 8.39 µM]
4,C[C@H]1COc2c(C3(N)CC3)c(F)cc3c(=O)c(C(=O)O)cn1c23,6.17% [at 42.4 µM]
5,CC(=O)CC(=O)Nc1ccc(S(=O)(=O)O)cc1,-4.86%
6,CCCCO,1.07%
7,CC(C)C(C)C,1.97%
8,O=[N+]([O-])C1(Br)COCOC1,-0.536%
9,COC(=O)Nc1nc2ccc(C(=O)c3ccccc3)cc2[nH]1,-0.657% [at 42.4 µM]
10,COc1ccc2c(c1)c(CC(=O)OC/C=C(\C)CC/C=C(\C)CCC=C(C)C)c(C)n2C(=O)c1ccc(Cl)cc1,2.6% [at 42.4 µM]
11,OCCOc1cccc(OCCO)c1,-1.3%
12,COc1cccc(N)c1,0.378%
13,CCc1oc2ccccc2c1C(=O)c1cc(Br)c(O)c(Br)c1,2.14% [at 42.4 µM]
14,Cc1ccccn1,0%
15,C=C1c2cccc(O)c2C(O)=C2C(=O)[C@]3(O)C(O)=C(C(N)=O)C(=O)[C@@H](N(C)C)[C@@H]3[C@@H](O)[C@H]12,-16.2% [at 42.4 µM]
16,COC(C(=O)O)c1ccccc1 (stereo not given),15.1%
17,C[C@H](CS)C(=O)N1CCC[C@H]1C(=O)O,-3.92% [at 42.4 µM]
18,COC(Cc1ccccc1)OC,-3.74%
19,NC(N)=NS(=O)(=O)c1ccc(N)cc1,-6.85% [at 42.4 µM]
20,CCOC(=O)/C=C/c1ccccc1,-0.355%

row,SMILES,"activity change, negative = inhibition"
1,CC/C=C1/OC(=O)c2ccccc21,0.686%
2,CCCC1CCC(=O)CC1,2.16%
3,COC(=O)c1ccccc1OC,-2.19%
4,C/C(=C\c1ccc(C(=O)O)cc1)c1ccc2c(c1)C(C)(C)CCC2(C)C,4.34% [at 42.4 µM]
5,COc1ccc(/C=C/c2cc(OC)cc(=O)o2)cc1,8.6% [at 42.4 µM]
6,Cc1c(N)c(=O)n(-c2ccccc2)n1C,-3.74% [at 42.4 µM]
7,C=C[Si]1(C)O[Si](C)(C=C)O[Si](C)(C=C)O[Si](C)(C=C)O1 (stereo not given),-2.56%
8,COc1ccc2c(c1)c1c3n2CCN(C)C3=NCC1,-8.65% [at 42.4 µM]
9,COc1nccnc1CC(C)C,-1.5%
10,C1CCC2=NCCCN2CC1,-2.11%
11,CC(=O)c1ccc2c(c1)N(CCCN1CCC(CCO)CC1)c1ccccc1S2,0.23% [at 42.4 µM]
12,O=C1c2ccccc2C(=O)c2c(O)ccc(O)c21,0.467%
13,Cc1c(N)cccc1N,3.35%
14,C=CC(=C)CCC=C(C)C,-11.2%
15,O=C(O)/C=C(\CC(=O)O)C(=O)O,-2.63% [at 42.4 µM]
16,Cc1ccc(C(C)C)cc2c(C)ccc1-2,0.494% [at 42.4 µM]
17,COc1cccc2sc(N)nc12,11.6%
18,CCOC(=O)C(C)Oc1ccc(Oc2nc3ccc(Cl)cc3o2)cc1 (stereo not given),6.46%
19,Sc1nc(S)nc(S)n1,5.17% [at 42.4 µM]
20,CC(C)C(C)(C)C(C)(C)C(C)(C)S,-10.2%

# — PubChem BioAssay (Tox21)
